Assay outcomes (PubChem)
Pf growth 48h = P. falciparum growth inhibition at 48 hours (one generation); actives 5.9% (n = 310,000); AID 504832; Potency, µM (doses to about 28.7 µM), usual class: inhibitors; P. falciparum luciferase growth in erythrocytes, 48 h
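Luciferase-expressing parasites in RBCs, 2% Hct / 0.1% parasitemia final; RPMI 1640 + 0.5% Albumax; 37 C, 5% CO2, one generation; luminescence read-out, lower signal = inhibition.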
Pf growth 96h = P. falciparum growth inhibition at 96 hour, primary screen for plastid delayed-death inhibitors. P. falciparum luciferase reporter growth, 96 h. actives 6.9% (n = 320,000). Potency, µM (highest dose often 28.7 µM), usual class: inhibitors
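Infected RBCs, 2% Hct / 0.05% parasitemia final; luciferase-reporter P. falciparum; cpd 96 h, 37 C, 5% CO2; luciferase detection reagent; luminescence.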
HCV inhibitor = blocks hepatitis C virus; Huh7.5.1 HCVcc-Cre infection, luciferase reporter, 44 h; Potency, µM (titrated, usually from 41.8 µM), most hits filed as inhibitors; actives 3.4% (n = 340,000); AID 651820
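Cells (1,000/well) were plated 4 h before compound, then infected with HCVcc-Cre virus (~0.5 moi). After 44 h further culture, infection was read as luciferase luminescence following a 15 min substrate incubation at room temperature.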
Cycloheximide cs = counter-screen hit for Shiga toxin inhibitors, cycloheximide; cell reporter, cycloheximide protein synthesis inhibition counterscreen; AID 2314; max response, %; actives 12% (n = 300,000); in the data active = max response mostly above about 13%, no sharp cut-off; inactive = mostly below about 14%; also: read at 38.3 µM for the half of the compounds with a filed dose
HCMV antiviral = blocks human cytomegalovirus replication; activity change, negative = inhibition, % at 57.5 µM; actives 4.5% (n = 410,000); HFF cells, HCMV-luciferase reporter, 72 h; active compounds read low; AID 1259415; in the data active = activity change below about -60%; inconclusive = no clear call, values can overlap the other calls; inactive = above about -39%
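Compounds were evaluated in HFFs infected with an HCMV luciferase reporter virus (MOI 1 PFU/cell). Luciferase in lysates collected 72 h post infection served as the replication measure.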
Shiga toxin inh = inhibitors of Shiga toxin in Vero cells; Vero cells, Shiga toxin protein synthesis inhibition reporter; inhibition, % at 38.7 µM; actives 9.2% (n = 290,000); in the data active = inhibition mostly above about 28%, no sharp cut-off; inactive = mostly below about 43%
HCV inh confirm = confirmation of hepatitis C virus inhibitors; actives 78% (n = 640); shares compounds with HCV inhibitor; HCVcc-Cre infectious virus cell assay, luciferase, inhibition; AID 720575; Potency, µM (series often up to 41.8 µM), hits mostly inhibitors; also: nearly all actives have a fitted effect of over 80% in size
HCV host tox = host cell cytotoxicity counter-screen for HCV inhibitors | Potency, µM (top dose mostly 41.8 µM), usual class: inhibitors | shares compounds with HCV inhibitor | AID 720576 | HCV host cell line cytotoxicity counterscreen | actives 22% (n = 640);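 also: 44 h compound exposure; nearly all actives have a fitted effect of over 55% in size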
Numbers stand for hits; n = inactive; u = inconclusive; x = no result shown. Shown are actives, neighbours in structure and some others; about 21% of the full set was active somewhere. Unless noted, calls follow the shape of the dose curve; as a rule, active = well fitted curve in the direction sought with a large enough effect; inconclusive = small, poorly fitted or top-dose-only effect, or another doubt; inactive = no such curve, though single readings can be large; an effect the other way counts as inactive or inconclusive.

SMILES	Pf growth 48h	Pf growth 96h	HCV inhibitor	Cycloheximide cs	HCMV antiviral	Shiga toxin inh	HCV inh confirm	HCV host tox
COc1ccc(S(=O)(=O)Nc2ccc(C)cn2)cc1	n	n	n	n	n	n	x	x
C=C(C(=O)O)C(CCCCCC)C(=O)O (stereo not given)	n	n	0.63µM	n	n	n	n	n
COc1ccc(CCN2CC(C(=O)Nc3cc(F)ccc3F)CC2=O)cc1OC (stereo not given)	u	n	n	x	n	x	x	x
CC(C)C(=O)Nc1ccc(NC(=O)CCc2ccccc2)cn1	n	u	n	n	n	n	x	x
Cc1cc(C)n(-c2nc3ccccc3nc2Nc2cccc(C)c2C)n1	x	x	x	x	n	x	x	x
O=C(Nc1cc2c(cc1C(=O)c1ccccc1Cl)OCCO2)c1ccc(Br)cc1	x	x	x	x	n	x	x	x
c1ccc2c(N3CCCCCC3)nc(-c3ccncc3)nc2c1	u	n	8.9µM	n	u	n	0.01µM	n
O=S1(=O)c2ccc(Br)cc2N2CCC[C@@H]2CN1Cc1ccc(Cl)cc1	x	x	8.9µM	x	n	x	u	n
CC(C)n1cc(/C=C(\C#N)S(=O)(=O)c2ccccc2)c2ccccc21	u	n	8.9µM	n	n	n	u	n
CCC1(c2ccc(F)cc2)NC(=O)N(CC(=O)NC2CCCCCC2)C1=O (stereo not given)	x	x	u	x	n	x	x	x
COc1cc(OC)c(N(C)C(=O)C2CCCN(c3ncnc4c3nc3n4CCCCC3)C2)cc1Cl (stereo not given)	x	x	x	x	n	x	x	x
COc1ccccc1CC(=O)Nc1cc2oc3ccccc3c2cc1OC	u	u	4µM	25	n	n	13µM	n
O=C1NC[C@H](Cc2ccc(O)cc2)N(CCc2cccc(F)c2)C1=O	x	x	x	x	n	x	x	x
Cc1csc(N2CCN(c3cc4c(cc3Cl)nc(-c3ccncc3)n4CCCN3CCCC3)CC2)n1	u	3.7µM	u	n	n	n	14µM	n
Oc1ccccc1-c1nc(NCc2cccnc2)c2ccccc2n1	15µM	u	5.6µM	n	n	n	13µM	n
COc1ccc(-n2nc(C(=O)NCC(=O)NCCc3ccc(OC)c(OC)c3)c3ccccc3c2=O)cc1	u	n	u	n	n	n	x	x
c1ccc(Nc2nc(-c3ccncc3)nc3ccccc23)cc1	n	u	u	n	n	n	5µM	n
O=C(Nc1ccccc1)N1CCCC1	x	n	n	n	n	n	x	x
O=C(NC1CCS(=O)(=O)C1)/C(=C/c1ccco1)NC(=O)c1ccccc1 (stereo not given)	n	n	7.1µM	n	n	n	n	n
C=C(NC(=O)C(=C)NC(=O)c1csc(C2=NC3c4csc(n4)C4NC(=O)c5csc(n5)C(C(C)(O)C(C)O)NC(=O)C5CSC(=N5)/C(=C/C)NC(=O)C(C(C)O)NC(=O)c5csc(n5)C3(CC2)NC(=O)C(C)NC(=O)C(=C)NC(=O)C(=C)NC(=O)C(C(C)C)NC2C=Cc3c(C(C)O)cc(nc3C2O)C(=O)OC4C)n1)C(N)=O (stereo not given)	x	x	4µM	x	-98	x	2.5µM	3.1µM
CCOC(=O)c1c(NC(=O)/C=C\C(=O)O)sc(C)c1-c1ccccc1	u	n	n	n	n	n	x	x
CCn1c(=NC(=O)C2COc3ccccc3O2)sc2c(C)ccc(OC)c21 (stereo not given)	u	u	u	n	u	n	13µM	n
COc1ccc(C(F)(F)F)cc1N/C=C\c1nnnn1-c1ccccc1	u	n	u	n	n	n	x	x
Cc1ccc(CSc2nccc(-c3c(C)nc4ccccn34)n2)cc1	13µM	u	5.6µM	n	n	n	25µM	n
O=C(CSc1nccn1Cc1ccc(Cl)cc1)Nc1nc2ccccc2s1	x	x	x	x	n	x	x	x
Cc1ccccc1OCCN1C(=O)C(=O)c2cccc(C)c21	u	n	u	n	n	n	x	x
C/C(CCc1oc2ccccc2c1-c1ccc(C)o1)=N/O	n	n	7.9µM	n	n	n	25µM	n
